Outcome and AC50 data for eight molecules are collected here from PubChem BioAssay (EPA / NIEHS).

Records with an inconclusive call do not appear. Calls of active or inactive are those of the source. The calls were made as follows: active = hit-call score of the fitted dose curve at least 0.9, where 1 is the maximum; inconclusive = response in the unintended direction; inactive = score below 0.9.

Read-out in assay [1]: xenobiotic metabolism (CYP1A2), CYP1A2 (gene 1544)
In words: CLD_CYP1A2_24hr: CellzDirect (CLD) Gene Expression Assay for xenobiotic metabolism (CYP1A2) at 24 hours (AID 2283683). The method in brief: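 CYP1A2 mRNA induction measured by quantitative nuclease protection (chemiluminescent) in human primary hepatocytes 24 h after multi-concentration chemical dosing with daily fresh solutions. DMSO (0.2%) baseline; positive-direction fitting; morphology-based cytotoxicity noted.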

Read-out in assay [2]: ABC Transporter (ABCB1), ABCB1 (gene 5243)
Briefly: CLD_ABCB1_24hr: CellzDirect (CLD) Gene Expression Assay for ABC Transporter (ABCB1) at 24 hours (AID 2283684). In short, it runs like this:
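ABCB1 mRNA induction versus 0.2% DMSO vehicle was read by qNPA chemiluminescence at 24 h. Cultured human hepatocytes from two donor preparations received daily fresh dosing, and phase-contrast cytotoxicity calls were annotated alongside the data.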

Read-out in assay [3]: Cytochrome P450 2B6 (Homo sapiens) (UniProt P20813)
Briefly: CLD_CYP2B6_24hr: CellzDirect (CLD) Gene Expression Assay for xenobiotic metabolism (CYP2B6) at 24 hours (AID 2283686). In short, it runs like this:
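qNPA chemiluminescent measurement of mRNA at 24 hours in human primary hepatocyte cultures from two donor preparations, with daily fresh dosing and 0.2% DMSO vehicle as baseline. Morphology-based cytotoxicity flagged yes/no.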

Read-out in assay [4]: Cytochrome P450 3A4 (Homo sapiens) (UniProt P08684)
Briefly: CLD_CYP3A4_24hr: CellzDirect (CLD) Gene Expression Assay for xenobiotic metabolism (CYP3A4) at 24 hours (AID 2283689). In short, it runs like this: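 CYP3A4 mRNA induction read by quantitative nuclease protection (chemiluminescence) 24 hr after dosing. Cultured human hepatocytes (two donor preparations) treated daily, vehicle 0.2% DMSO; phase-contrast morphology annotates cytotoxicity.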

Read-out in assay [5]: Glyceraldehyde-3-phosphate dehydrogenase (Homo sapiens) (UniProt P04406)
In words: CLD_GAPDH_24hr: CellzDirect (CLD) Gene Expression Assay for Baseline Control (Glyceraldehyde 3-phosphate dehydrogenase) at 24 hours (AID 2283692). The method in brief:
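GAPDH baseline-control readout: qNPA chemiluminescent mRNA signal in human primary hepatocytes harvested 24 h after daily dosing, normalised to 0.2% DMSO with positive fitting direction; cytotoxicity annotated by phase-contrast morphology.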

Read-out in assay [6]: alkyl and aryl transferase (GSTA2), GSTA2 (gene 2939)
In words: CLD_GSTA2_24hr: CellzDirect (CLD) Gene Expression Assay for alkyl and aryl transferase (GSTA2) at 24 hours (AID 2283693). In short, it runs like this:
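GSTA2 transcript levels were quantified by quantitative nuclease protection assay in primary human hepatocytes 24 h after daily dosing with fresh solutions at multiple concentrations; 0.2% DMSO vehicle as baseline, cytotoxicity flagged morphologically.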

Read-out in assay [7]: ABC Transporter (ABCB1), ABCB1 (gene 5243)
Briefly: CLD_ABCB1_48hr: CellzDirect (CLD) Gene Expression Assay for ABC Transporter (ABCB1) at 48 hours (AID 2283695). The method in brief:
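ABCB1 mRNA was measured by quantitative nuclease protection assay (chemiluminescence) 48 h after dosing. Human hepatocyte cultures from two separate donors received fresh dosing solutions daily for two days, with 0.2% DMSO as vehicle. Positive-direction fit against DMSO.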

Read-out in assay [8]: xenobiotic metabolism (CYP1A2), CYP1A2 (gene 1544)
Briefly: CLD_CYP1A2_48hr: CellzDirect (CLD) Gene Expression Assay for xenobiotic metabolism (CYP1A2) at 48 hours (AID 2283703). In short, it runs like this: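 Cytotoxicity was flagged yes/no from morphology, while CYP1A2 transcript induction was detected by qNPA chemiluminescence after a 48-hour exposure. Human primary hepatocyte cultures from separate donors received fresh dosing solutions daily over two days, with 0.2% DMSO as vehicle and baseline.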

Read-out in assay [9]: Broad substrate specificity ATP-binding cassette transporter ABCG2 (Homo sapiens) (UniProt Q9UNQ0)
Briefly: CLD_ABCG2_48hr: CellzDirect (CLD) Gene Expression Assay for ABC Transporter (ABCG2) at 48 hours (AID 2283704). The method in brief: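 ABCG2 transcript measured at 48 h by quantitative nuclease protection (chemiluminescent) and fitted for increase relative to 0.2% DMSO. Hepatocyte cultures from separate donors got fresh compound daily over two days; morphology annotated cytotoxicity.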

Read-out in assay [10]: Broad substrate specificity ATP-binding cassette transporter ABCG2 (Homo sapiens) (UniProt Q9UNQ0)
Briefly: CLD_ABCG2_24hr: CellzDirect (CLD) Gene Expression Assay for ABC Transporter (ABCG2) at 24 hours (AID 2283685). The method in brief:
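ABCG2 mRNA induction, read as gain of chemiluminescent signal over 0.2% DMSO, was measured by quantitative nuclease protection at 24 h. Cultured human liver hepatocytes were given fresh dosing solutions of test chemicals at several concentrations each day.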

Read-out in assay [11]: Cytochrome P450 3A4 (Homo sapiens) (UniProt P08684)
Briefly: CLD_CYP3A4_48hr: CellzDirect (CLD) Gene Expression Assay for xenobiotic metabolism (CYP3A4) at 48 hours (AID 2283698). The method in brief:
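CYP3A4 induction read by qNPA chemiluminescence after 48 h, with fresh dosing solutions on consecutive days, in cultured human hepatocytes (two donors). Vehicle 0.2% DMSO as baseline; microscopy-based cytotoxicity annotated yes/no alongside data.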

Read-out in assay [12]: Cytochrome P450 2C19 (Homo sapiens) (UniProt P33261)
In words: CLD_CYP2C19_24hr: CellzDirect (CLD) Gene Expression Assay for xenobiotic metabolism (CYP2C19) at 24 hours (AID 2283687).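 Also: activity means mRNA induction above DMSO vehicle baseline.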 The method in brief: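 CYP2C19 mRNA was quantified by qNPA chemiluminescence after 24 h of daily dosing of cultured human primary hepatocytes from two donors; vehicle was 0.2% DMSO, and increases over DMSO baseline were fitted.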

Read-out in assay [13]: HMG-CoA synthase (HMGCS2), HMGCS2 (gene 3158)
Briefly: CLD_HMGCS2_24hr: CellzDirect (CLD) Gene Expression Assay for HMG-CoA synthase (HMGCS2) at 24 hours (AID 2283691). In short, it runs like this:
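qNPA with S1 nuclease digestion and chemiluminescent detection gave HMGCS2 transcript levels, fitted upward against 0.2% DMSO vehicle. Cultured human hepatocytes (two donors) received fresh compound daily and were harvested at 24 h; phase-contrast morphology flagged cytotoxicity.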

Read-out in assay [14]: glucuronosyltransferase (UGT1A1), UGT1A1 (gene 54658)
In words: CLD_UGT1A1_24hr: CellzDirect (CLD) Gene Expression Assay for glucuronosyltransferase (UGT1A1) at 24 hours (AID 2283696). In short, it runs like this: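 UGT1A1 transcript induction was measured by quantitative nuclease protection assay (chemiluminescence) in human hepatocyte cultures 24 h after daily fresh dosing, with 0.2% DMSO as vehicle and baseline.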

Read-out in assay [15]: xenobiotic metabolism (CYP1A1), CYP1A1 (gene 1543)
In words: CLD_CYP1A1_48hr: CellzDirect (CLD) Gene Expression Assay for xenobiotic metabolism (CYP1A1) at 48 hours (AID 2283705). In short, it runs like this:
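CYP1A1 transcript measured by quantitative nuclease protection (chemiluminescent) 48 h after two daily treatments of human hepatocyte cultures, versus 0.2% DMSO. Morphology-based cytotoxicity flags accompany data; two donor preparations used.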

Read-out in assay [16]: sulfotransferase (SULT2A), SULT2A1 (gene 6822)
In words: CLD_SULT2A_24hr: CellzDirect (CLD) Gene Expression Assay for sulfotransferase (SULT2A) at 24 hours (AID 2283694). In short, it runs like this: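 mRNA is measured by qNPA: probe hybridisation, S1 nuclease digestion, chemiluminescence, in lysates from human primary hepatocytes harvested 24 h after daily dosing. Vehicle was 0.2% DMSO. Phase-contrast microscopy flagged cytotoxicity (yes/no).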

Read-out in assay [17]: Cytochrome P450 2B6 (Homo sapiens) (UniProt P20813)
In words: CLD_CYP2B6_48hr: CellzDirect (CLD) Gene Expression Assay for xenobiotic metabolism (CYP2B6) at 48 hours (AID 2283699).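 Also: actives raise transcript level above DMSO so potency reflects induction.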 In short, it runs like this: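 CYP2B6 transcript induction, read by quantitative nuclease protection (S1 digestion, chemiluminescent detection) 48 h after dosing, is fitted upward against 0.2% DMSO. Cultured human liver primary cells, two donor preparations, received fresh chemical daily over multiple concentrations.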

Broad substrate specificity ATP-binding cassette transporter ABCG2 (Homo sapiens), sequence (Q9UNQ0 whole entry, looked up): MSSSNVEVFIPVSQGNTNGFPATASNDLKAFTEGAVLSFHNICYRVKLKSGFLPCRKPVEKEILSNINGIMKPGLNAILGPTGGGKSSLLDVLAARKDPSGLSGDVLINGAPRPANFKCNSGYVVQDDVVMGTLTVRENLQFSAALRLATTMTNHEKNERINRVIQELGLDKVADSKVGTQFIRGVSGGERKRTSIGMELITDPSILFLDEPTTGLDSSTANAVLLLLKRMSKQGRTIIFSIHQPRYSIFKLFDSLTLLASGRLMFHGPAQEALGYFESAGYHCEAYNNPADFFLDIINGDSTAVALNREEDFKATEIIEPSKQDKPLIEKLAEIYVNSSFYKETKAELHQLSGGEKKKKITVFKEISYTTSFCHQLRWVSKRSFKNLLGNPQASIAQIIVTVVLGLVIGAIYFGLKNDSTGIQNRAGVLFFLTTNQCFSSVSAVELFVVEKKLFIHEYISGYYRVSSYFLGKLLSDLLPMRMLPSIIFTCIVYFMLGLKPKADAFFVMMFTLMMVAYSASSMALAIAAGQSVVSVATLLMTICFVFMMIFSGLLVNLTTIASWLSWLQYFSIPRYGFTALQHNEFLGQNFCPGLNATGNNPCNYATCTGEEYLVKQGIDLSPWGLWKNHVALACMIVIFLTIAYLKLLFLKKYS
Cytochrome P450 3A4 (Homo sapiens), sequence (P08684 whole entry, looked up): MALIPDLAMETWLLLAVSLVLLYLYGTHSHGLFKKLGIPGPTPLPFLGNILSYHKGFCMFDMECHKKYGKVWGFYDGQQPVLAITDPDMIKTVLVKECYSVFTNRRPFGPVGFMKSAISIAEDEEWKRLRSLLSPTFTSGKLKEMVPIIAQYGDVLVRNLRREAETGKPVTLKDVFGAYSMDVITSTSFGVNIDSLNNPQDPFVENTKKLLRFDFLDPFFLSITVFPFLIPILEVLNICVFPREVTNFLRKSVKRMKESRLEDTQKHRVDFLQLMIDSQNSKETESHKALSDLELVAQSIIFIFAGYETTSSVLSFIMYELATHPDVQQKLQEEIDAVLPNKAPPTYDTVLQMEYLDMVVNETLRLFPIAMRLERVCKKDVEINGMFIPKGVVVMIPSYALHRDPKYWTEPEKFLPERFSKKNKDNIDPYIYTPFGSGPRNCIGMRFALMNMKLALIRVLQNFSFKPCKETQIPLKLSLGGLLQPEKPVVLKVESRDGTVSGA
Glyceraldehyde-3-phosphate dehydrogenase (Homo sapiens), sequence (P04406 whole entry, looked up): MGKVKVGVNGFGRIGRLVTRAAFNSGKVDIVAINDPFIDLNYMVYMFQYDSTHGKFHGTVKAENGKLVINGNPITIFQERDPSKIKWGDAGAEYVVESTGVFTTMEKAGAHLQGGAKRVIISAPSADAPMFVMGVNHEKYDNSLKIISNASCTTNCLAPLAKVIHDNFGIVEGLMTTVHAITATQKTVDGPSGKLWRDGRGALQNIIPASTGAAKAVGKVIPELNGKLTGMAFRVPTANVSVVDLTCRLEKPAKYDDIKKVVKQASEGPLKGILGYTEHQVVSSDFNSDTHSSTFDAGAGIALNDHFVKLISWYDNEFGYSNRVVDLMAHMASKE
Cytochrome P450 2C19 (Homo sapiens), sequence (P33261 whole entry, looked up): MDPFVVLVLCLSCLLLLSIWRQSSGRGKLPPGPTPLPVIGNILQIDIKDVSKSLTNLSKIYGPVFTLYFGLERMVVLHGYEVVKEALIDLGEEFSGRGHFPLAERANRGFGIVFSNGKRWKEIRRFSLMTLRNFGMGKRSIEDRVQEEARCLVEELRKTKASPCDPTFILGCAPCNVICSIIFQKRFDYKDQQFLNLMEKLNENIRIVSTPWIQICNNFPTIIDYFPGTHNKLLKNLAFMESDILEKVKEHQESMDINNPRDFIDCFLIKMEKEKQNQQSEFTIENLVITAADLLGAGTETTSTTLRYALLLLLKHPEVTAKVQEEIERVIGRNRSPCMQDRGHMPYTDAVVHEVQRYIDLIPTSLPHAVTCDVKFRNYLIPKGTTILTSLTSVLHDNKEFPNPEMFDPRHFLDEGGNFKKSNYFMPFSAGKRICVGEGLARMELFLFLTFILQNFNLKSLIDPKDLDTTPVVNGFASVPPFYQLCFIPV

On to `Clc1nc(Cl)nc(Nc2ccccc2Cl)n1`, for which the result in assay [1], in assay [2], in [3], in assay [4], in assay [5] and in assay [6] was inactive. Further, the result in assay [7], in assay [8] and in [9] was inactive.

`CO/N=C(/C1=NOCCO1)c1ccccc1Oc1ncnc(Oc2ccccc2Cl)c1F`: the molecule was called inactive in assay [1], in assay [10], in [3], in assay [4], in assay [5] and in [6]. The outcome in [7], in assay [11], in [8] and in [9] was inactive.

As for `COC(=O)NS(=O)(=O)c1ccc(N)cc1`, the molecule was called inactive in assay [1], in assay [3], in assay [12], in [4], in [13] and in [6]. The call in assay [7], in assay [14], in [11], in assay [8] and in assay [15] was inactive.

`CCNP(=S)(OC)O/C(C)=C/C(=O)OC(C)C` (stereo unspecified): the AC50 in assay [1] is 4.58 µM (active); in [4] it was 1.94 µM (active); in assay [14] it was 1.7 µM (active); in assay [17], 0.598 µM (active); in [8], 1.99 µM (active); in assay [15], 3.99 µM (active). For the same molecule, the molecule was called inactive in assay [2] and in [16].

As for `COP(=O)(OC)O/C(C)=C/C(=O)N(C)C`, the molecule was classed as inactive in [1], in assay [3], in assay [12], in [4], in [13] and in [6]. In addition, the call in assay [7], in assay [17], in assay [8] and in assay [9] was inactive.

With `CCCCC(C#N)(Cn1cncn1)c1ccc(Cl)cc1` (stereo unspecified), the results for the AC50 in assay [1], in assay [4] and in assay [8] were 20 µM (active), 9.54 µM (active) and 11.7 µM (active), respectively. The molecule was called inactive in assay [2], in assay [6], in assay [7], in [14] and in [9].

As for `COP(=S)(OC)Oc1ccc([N+](=O)[O-])c(C)c1`, the AC50 in assay [1] was 1.38 µM (active); in [3], 0.692 µM (active); in [4], 16.6 µM (active); in [8], 3.97 µM (active); in assay [15] it was 20 µM (active). Further, the result in [5], in [6], in [7], in assay [14] and in [9] was inactive.

Turning to `CC1(C)CCC(=Cc2ccc(Cl)cc2)C1(O)Cn1cncn1` (stereo unspecified), the AC50 in assay [1] is 3.47 µM (active); in assay [3] it was 3.58 µM (active); in assay [17], 4.01 µM (active); in assay [8], 1.66 µM (active). The result in [2], in [10], in [4], in assay [7], in assay [14] and in assay [9] was inactive.
